# Measurements reported in PubChem BioAssay.
# Experiment: DUSP6 inhibitors restoring Erk phosphorylation by chemical complementation, primary imaging in DUSP6-transfected HeLa (AID 609)
# Conditions: HeLa MKP-3 transfected, phospho-Erk imaging KS statistic; measured here: nuclear c-Myc green intensity z-score; at 10 µM; cells stimulated with TPA for 15 min
row,SMILES,z-score
1,CCN1CCCC1Cn1cnc2c([nH]c3ccc(C)cc32)c1=O (stereo not drawn),0.977
2,CCOC(=O)CSc1nc(N)c(C#N)c(-c2ccc(OC)cc2)c1C#N,1.58
3,CCOC(=O)CC1=C(C(=O)OCC)C(c2cc(OC)c(OC)cc2OC)C(C#N)=C(N)O1 (stereo not drawn),-1.51
4,CCCOc1ccc(/C(O)=C2/C(=O)C(=O)N(CCN(C)C)C2c2ccncc2)cc1 (stereo not drawn),0.199
5,CN=C1c2c(-c3ccccc3)c3cc(OC)ccc3n2CCN1C,0.295
6,COCCOC(=O)C1=C(C)NC(SCC(=O)NC(C)(C)C)=C(C#N)C1c1ccco1 (stereo not drawn),-0.0811
7,c1ccc(-c2nnc3n2N=C(c2ccc4c(c2)OCO4)CS3)nc1,0.912
8,C=COC(=O)CSc1nc(-c2cccs2)ccc1C#N,1.7
9,Cn1c(=O)oc2cc(C(=O)c3ccccc3)ccc21,-0.374
10,CCOc1nc(SCCOc2ccc(C)cc2)nc(N(C)C)n1,-0.00429
11,Cc1ccc(CC2CC(=O)N(c3ccc4c(c3)OCCO4)C2=O)cc1 (stereo not drawn),-1.24
12,COC(=O)Cn1cc(C(=O)OC)cc(Br)c1=O,0.177
13,CCN(CC)CCNC(=O)c1c(C)oc2cc(Br)c(OC)cc12,0.845
14,N=c1c2c(-c3ccccc3)c(-c3ccccc3)n(Cc3ccccc3)c2ncn1CCCn1ccnc1,0.115
15,Cc1cc(C)nc(N(C#N)S(=O)(=O)c2ccccc2Cl)n1,-1.54
16,CC1(C)Cc2c(sc3nc(SCC#N)n(C4CCCCC4)c(=O)c23)CO1,0.192
17,CN1CCN(C(=O)CSc2nc(-c3cccs3)ccc2C#N)CC1,-0.886
18,O/N=C1\CCc2cc(Cl)ccc21,0.785
19,CC(C)CC(C(=O)O)C(C)CC(=O)Nc1ccn(-c2ccccc2)n1 (stereo not drawn),-1.41
20,CCCOc1ccc(N2C(=O)CC(N(CCC)C(=O)CCC(=O)O)C2=O)cc1 (stereo not drawn),-0.331

row,SMILES,z-score
1,CCCCC(C(=O)O)C(C)CC(=O)Nc1cccc(C(=O)O)c1 (stereo not drawn),-1.73
2,CC(C)C1Cc2c(C#N)c(N)n(C)c(=S)c2CO1 (stereo not drawn),0.261
3,O=C(O)CC(NC(=O)COc1ccc(Cl)cc1Cl)C(=O)O (stereo not drawn),0.773
4,O=C1C(=O)N(CCN2CCOCC2)C(c2ccccn2)/C1=C(/O)c1ccccc1 (stereo not drawn),0.535
5,C=CCOC(=O)C1=C(C)NC(SCC(=O)N(CC)CC)=C(C#N)C1c1ccco1 (stereo not drawn),-0.441
6,CN1CCc2c(sc3ncn4nc(-c5ccccc5O)nc4c23)C1,-1.25
7,CN(C)c1ccc(-c2nn3c(-c4ccc(Cl)cc4)nnc3s2)cc1,-0.869
8,O=c1oc2c3c4c(cc2c(C(F)(F)F)c1CCN1CCOCC1)CCCN4CCC3,0.512
9,c1ccc(N2CCN(c3nc(-c4ccccn4)nc4ccccc34)CC2)cc1,1.7
10,Fc1ccc2[nH]c3c(N4CCN(Cc5ccc6c(c5)OCO6)CC4)ncnc3c2c1,0.133
11,COc1ccc(OCC(=O)N2CCN(C(=O)c3cccc4ccccc34)CC2)cc1,0.976
12,C=CCc1cccc(/C=N/c2ncn[nH]2)c1O,0.659
13,COc1cccc2c(=O)c(SC(F)(F)C(F)C(F)(F)F)c(C)[nH]c12 (stereo not drawn),2.52
14,C=CCOc1nc2c(c(=O)n(Cc3ccc(Cl)c(Cl)c3)c(=O)n2C)n1C,1.15
15,COCCNc1cc(C)c(C#N)c2nc3ccccc3n12,1.04
16,CC(C)(C)c1cccc(/C=N/O)c1O,-0.74
17,O=C(O)C1CSCN1S(=O)(=O)c1cccc2nsnc12 (stereo not drawn),1.2
18,CCN=C1SC(C(=O)Nc2ccc(Cl)c(Cl)c2)CC(=O)N1CC (stereo not drawn),-1.1
19,CC1CN(c2oc(-c3cccs3)nc2C#N)CC(C)O1 (stereo not drawn),0.306

# Same assay, conditions: HeLa MKP-3 transfected, phospho-Erk imaging KS statistic; measured here: nuclear pErk red intensity z-score; at 10 µM; stronger effect = higher value; cells stimulated with TPA for 15 min
row,SMILES,z-score
1,CCN1CCCC1Cn1cnc2c([nH]c3ccc(C)cc32)c1=O (stereo not drawn),0.149
2,CCOC(=O)CSc1nc(N)c(C#N)c(-c2ccc(OC)cc2)c1C#N,1.28
3,CCOC(=O)CC1=C(C(=O)OCC)C(c2cc(OC)c(OC)cc2OC)C(C#N)=C(N)O1 (stereo not drawn),-0.137
4,CCCOc1ccc(/C(O)=C2/C(=O)C(=O)N(CCN(C)C)C2c2ccncc2)cc1 (stereo not drawn),-1.31
5,CN=C1c2c(-c3ccccc3)c3cc(OC)ccc3n2CCN1C,-0.655
6,COCCOC(=O)C1=C(C)NC(SCC(=O)NC(C)(C)C)=C(C#N)C1c1ccco1 (stereo not drawn),-0.28
7,c1ccc(-c2nnc3n2N=C(c2ccc4c(c2)OCO4)CS3)nc1,0.545
8,C=COC(=O)CSc1nc(-c2cccs2)ccc1C#N,0.138
9,Cn1c(=O)oc2cc(C(=O)c3ccccc3)ccc21,-0.71
10,CCOc1nc(SCCOc2ccc(C)cc2)nc(N(C)C)n1,-0.85
11,Cc1ccc(CC2CC(=O)N(c3ccc4c(c3)OCCO4)C2=O)cc1 (stereo not drawn),0.443
12,COC(=O)Cn1cc(C(=O)OC)cc(Br)c1=O,0.211
13,CCN(CC)CCNC(=O)c1c(C)oc2cc(Br)c(OC)cc12,-0.848
14,N=c1c2c(-c3ccccc3)c(-c3ccccc3)n(Cc3ccccc3)c2ncn1CCCn1ccnc1,-0.203
15,Cc1cc(C)nc(N(C#N)S(=O)(=O)c2ccccc2Cl)n1,-0.959
16,CC1(C)Cc2c(sc3nc(SCC#N)n(C4CCCCC4)c(=O)c23)CO1,0.926
17,CN1CCN(C(=O)CSc2nc(-c3cccs3)ccc2C#N)CC1,-0.831
18,O/N=C1\CCc2cc(Cl)ccc21,-0.837
19,CC(C)CC(C(=O)O)C(C)CC(=O)Nc1ccn(-c2ccccc2)n1 (stereo not drawn),-0.175
20,CCCOc1ccc(N2C(=O)CC(N(CCC)C(=O)CCC(=O)O)C2=O)cc1 (stereo not drawn),-0.093

row,SMILES,z-score
1,CCCCC(C(=O)O)C(C)CC(=O)Nc1cccc(C(=O)O)c1 (stereo not drawn),0.323
2,CC(C)C1Cc2c(C#N)c(N)n(C)c(=S)c2CO1 (stereo not drawn),0.802
3,O=C(O)CC(NC(=O)COc1ccc(Cl)cc1Cl)C(=O)O (stereo not drawn),0.0309
4,O=C1C(=O)N(CCN2CCOCC2)C(c2ccccn2)/C1=C(/O)c1ccccc1 (stereo not drawn),-1.2
5,C=CCOC(=O)C1=C(C)NC(SCC(=O)N(CC)CC)=C(C#N)C1c1ccco1 (stereo not drawn),0.117
6,CN1CCc2c(sc3ncn4nc(-c5ccccc5O)nc4c23)C1,0.576
7,CN(C)c1ccc(-c2nn3c(-c4ccc(Cl)cc4)nnc3s2)cc1,-2.02
8,O=c1oc2c3c4c(cc2c(C(F)(F)F)c1CCN1CCOCC1)CCCN4CCC3,-1.2
9,c1ccc(N2CCN(c3nc(-c4ccccn4)nc4ccccc34)CC2)cc1,1.08
10,Fc1ccc2[nH]c3c(N4CCN(Cc5ccc6c(c5)OCO6)CC4)ncnc3c2c1,-0.391
11,COc1ccc(OCC(=O)N2CCN(C(=O)c3cccc4ccccc34)CC2)cc1,-0.768
12,C=CCc1cccc(/C=N/c2ncn[nH]2)c1O,-0.784
13,COc1cccc2c(=O)c(SC(F)(F)C(F)C(F)(F)F)c(C)[nH]c12 (stereo not drawn),-0.995
14,C=CCOc1nc2c(c(=O)n(Cc3ccc(Cl)c(Cl)c3)c(=O)n2C)n1C,-1.45
15,COCCNc1cc(C)c(C#N)c2nc3ccccc3n12,-1.31
16,CC(C)(C)c1cccc(/C=N/O)c1O,-1.64
17,O=C(O)C1CSCN1S(=O)(=O)c1cccc2nsnc12 (stereo not drawn),-0.893
18,CCN=C1SC(C(=O)Nc2ccc(Cl)c(Cl)c2)CC(=O)N1CC (stereo not drawn),-1.57
19,CC1CN(c2oc(-c3cccs3)nc2C#N)CC(C)O1 (stereo not drawn),0.34
